Composite z-score and z-score data for 14 compounds are collected here from PubChem BioAssay.

Test [1] deals with PRMT1 (protein arginine N-methyltransferase 1). The test is described as follows: PRMT1 binders on small-molecule microarrays, primary screen, biochemical, small-molecule microarray, 635 nm fluorescence (AID 1088).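 Also: binding of Prmt1 protein to compounds spotted on small-molecule microarray slides.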 Particulars: small-molecule microarray binding, higher = more signal.
The nature of test [2]: yeast growth modulation, basal conditions, primary screen, YJM789 clinical isolate, OD600, 24 h (AID 1089).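 Also: growth of clinical yeast isolate S. cerevisiae YJM 789 seeded 1000 cells per well; test concentration not given here.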 Conditions: S. cerevisiae YJM789 growth, higher = more signal, called active from +8 up or from −8 down.
Test [3] can be described thus: fission yeast growth modulation, primary screen, strain 972, OD600, 24 h, no modulator (AID 1090).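 Also: basal condition with compound alone and no growth modifier present; test concentration not given here.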 Conditions: S. pombe 972 growth, higher = more signal, called active from +8 up or from −8 down.
A short description of test [4]: S. cerevisiae growth modulation with rapamycin, primary screen, strain BY4716, OD600, 96 h (AID 1091). Also: test concentration not given here. Conditions: higher = more signal, called active from +8 up or from −8 down.
Test [5] has as its target Torsin-1A-interacting protein 2 (Homo sapiens) (UniProt Q8NFQ8). The test is described as follows: LULL1 binders on small-molecule microarray, primary screen, cell lysate, human LULL1 lysate, 635/667 nm fluorescence (AID 1092).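 Also: probe is lysate of COS7 cells overexpressing human LULL1; score merges per-feature 667 nm fluorescence with signal-to-noise.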 Conditions: hLULL1 lysate binding, 635 nm fluorescence, higher = more signal.
The nature of test [6]: E. coli growth modulation, two-sided OD650, primary screen, E. coli filamentation project, strain DRC41, 24 h (AID 1093).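 Also: MC1000 strain lacking acrAB efflux and sulA so SOS filamentation is blocked; test concentration not given here.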 Particulars: OD650, 24 h, higher = more signal, called active from +8 up or from −8 down.
Test [7] can be described thus: small-molecule microarray binders of probe aLefty2, primary screen, biochemical, biotinylated probe, 635/667 nm fluorescence (AID 1094).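 Also: score merges spot fluorescence near 667 nm with spot signal-to-noise ratio.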 Conditions: higher = more signal.
Test [8] deals with Noggin (protein binding on small-molecule microarray). The test is described as follows: Noggin binders on small-molecule microarray, primary screen, biochemical, 635/667 nm fluorescence (AID 1095).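 Also: score merges 667 nm feature fluorescence with signal to noise over triplicate slides.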 Particulars: 635 nm fluorescence, higher = more signal.
Test [9] deals with Neurogenic locus notch homolog protein 3 (Homo sapiens) (UniProt Q9UM47). The test is described as follows: NOTCH3 binders on small-molecule microarray, primary screen, biochemical, 635/667 nm fluorescence (AID 1096). Conditions: NOTCH3 binding, 635 nm fluorescence, higher = more signal.
Sequence of Neurogenic locus notch homolog protein 3 (Homo sapiens) (Q9UM47 whole entry, looked up): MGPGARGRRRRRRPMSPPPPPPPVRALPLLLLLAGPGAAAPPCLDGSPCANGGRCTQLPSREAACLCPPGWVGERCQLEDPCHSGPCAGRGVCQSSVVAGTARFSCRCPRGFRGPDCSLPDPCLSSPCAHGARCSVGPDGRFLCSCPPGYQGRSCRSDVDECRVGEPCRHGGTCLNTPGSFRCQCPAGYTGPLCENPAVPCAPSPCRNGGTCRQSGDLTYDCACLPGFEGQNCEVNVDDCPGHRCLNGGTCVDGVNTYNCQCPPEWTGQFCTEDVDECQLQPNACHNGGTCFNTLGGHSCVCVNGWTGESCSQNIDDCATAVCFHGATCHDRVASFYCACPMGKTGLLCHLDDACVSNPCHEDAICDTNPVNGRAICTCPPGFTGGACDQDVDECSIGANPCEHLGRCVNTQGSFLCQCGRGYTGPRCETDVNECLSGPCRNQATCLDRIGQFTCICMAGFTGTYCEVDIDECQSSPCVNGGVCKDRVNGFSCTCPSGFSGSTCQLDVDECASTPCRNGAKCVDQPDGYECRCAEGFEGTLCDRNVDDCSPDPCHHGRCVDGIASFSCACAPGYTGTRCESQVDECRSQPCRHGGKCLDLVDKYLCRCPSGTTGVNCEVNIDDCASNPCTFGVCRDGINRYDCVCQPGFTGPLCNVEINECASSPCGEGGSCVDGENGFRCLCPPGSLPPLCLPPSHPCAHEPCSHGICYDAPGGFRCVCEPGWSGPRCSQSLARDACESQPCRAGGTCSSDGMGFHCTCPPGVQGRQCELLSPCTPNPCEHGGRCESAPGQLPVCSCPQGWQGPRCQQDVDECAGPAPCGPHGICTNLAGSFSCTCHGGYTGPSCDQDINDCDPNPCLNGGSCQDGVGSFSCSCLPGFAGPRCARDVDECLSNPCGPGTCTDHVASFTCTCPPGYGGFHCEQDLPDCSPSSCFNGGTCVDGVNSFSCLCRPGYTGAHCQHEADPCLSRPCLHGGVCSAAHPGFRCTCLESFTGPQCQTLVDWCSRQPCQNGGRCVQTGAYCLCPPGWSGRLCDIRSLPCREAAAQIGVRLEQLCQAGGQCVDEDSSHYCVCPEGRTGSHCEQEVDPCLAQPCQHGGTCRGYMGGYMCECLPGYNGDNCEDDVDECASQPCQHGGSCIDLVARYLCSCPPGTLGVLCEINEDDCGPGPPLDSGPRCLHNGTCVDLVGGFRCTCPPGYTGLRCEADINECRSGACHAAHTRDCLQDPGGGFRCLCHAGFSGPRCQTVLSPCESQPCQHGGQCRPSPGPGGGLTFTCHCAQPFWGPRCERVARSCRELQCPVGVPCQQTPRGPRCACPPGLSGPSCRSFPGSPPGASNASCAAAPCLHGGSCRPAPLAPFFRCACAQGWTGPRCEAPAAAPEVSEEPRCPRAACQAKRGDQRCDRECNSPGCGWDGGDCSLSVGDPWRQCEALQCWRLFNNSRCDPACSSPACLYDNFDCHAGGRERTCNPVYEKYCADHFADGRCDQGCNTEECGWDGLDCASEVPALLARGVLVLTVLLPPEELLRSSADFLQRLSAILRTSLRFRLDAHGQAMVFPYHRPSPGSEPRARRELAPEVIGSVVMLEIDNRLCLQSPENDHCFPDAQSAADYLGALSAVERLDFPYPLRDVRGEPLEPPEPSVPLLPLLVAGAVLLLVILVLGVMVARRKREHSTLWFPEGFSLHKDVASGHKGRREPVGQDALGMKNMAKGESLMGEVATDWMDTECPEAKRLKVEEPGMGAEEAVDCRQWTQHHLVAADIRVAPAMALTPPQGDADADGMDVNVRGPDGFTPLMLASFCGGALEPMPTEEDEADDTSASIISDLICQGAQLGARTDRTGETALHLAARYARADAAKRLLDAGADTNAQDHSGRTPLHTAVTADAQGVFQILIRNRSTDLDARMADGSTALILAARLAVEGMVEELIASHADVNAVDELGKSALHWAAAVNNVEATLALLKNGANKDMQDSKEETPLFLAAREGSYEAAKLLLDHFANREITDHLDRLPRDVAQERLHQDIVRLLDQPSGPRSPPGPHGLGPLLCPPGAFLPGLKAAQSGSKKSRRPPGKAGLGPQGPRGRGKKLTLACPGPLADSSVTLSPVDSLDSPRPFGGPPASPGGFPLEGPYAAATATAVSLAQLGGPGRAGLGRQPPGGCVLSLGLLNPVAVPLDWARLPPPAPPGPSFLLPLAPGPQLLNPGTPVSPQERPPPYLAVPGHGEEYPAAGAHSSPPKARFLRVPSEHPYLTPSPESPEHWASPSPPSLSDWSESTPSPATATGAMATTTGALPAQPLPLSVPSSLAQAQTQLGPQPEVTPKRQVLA
Test [10] in a line: small-molecule microarray binders of probe aEGFR, primary screen, biochemical, biotinylated probe, 635/667 nm fluorescence (AID 1097).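 Also: probe is a biotinylated anti-EGFR antibody binding compounds printed on slides; score combines fluorescence near 667 nm and signal to noise of each spot.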 Conditions: higher = more signal.

Activity calls are given as the source filed them.

Sequence of Torsin-1A-interacting protein 2 (Homo sapiens) (Q8NFQ8 whole entry, looked up): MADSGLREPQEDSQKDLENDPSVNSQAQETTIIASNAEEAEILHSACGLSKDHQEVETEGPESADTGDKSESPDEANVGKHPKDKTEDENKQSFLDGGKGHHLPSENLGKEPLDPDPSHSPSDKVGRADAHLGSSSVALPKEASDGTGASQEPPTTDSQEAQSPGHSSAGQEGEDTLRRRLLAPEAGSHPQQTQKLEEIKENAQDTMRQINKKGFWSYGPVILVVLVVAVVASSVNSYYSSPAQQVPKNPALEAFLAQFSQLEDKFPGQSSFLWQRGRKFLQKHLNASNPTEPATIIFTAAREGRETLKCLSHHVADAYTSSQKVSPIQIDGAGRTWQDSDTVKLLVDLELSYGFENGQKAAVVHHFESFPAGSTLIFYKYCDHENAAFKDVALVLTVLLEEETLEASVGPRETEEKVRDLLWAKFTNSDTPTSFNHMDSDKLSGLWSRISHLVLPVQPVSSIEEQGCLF

For the compound `O=C1O[C@@H](c2ccccc2)[C@@H](c2ccccc2)N2[C@@H](c3ccc(OCCO)cc3)[C@]3(C(=O)Nc4ccc(C#CC5=CCCCC5)cc43)[C@@H](C(=O)O)[C@H]12`, the composite z-score was determined as 1.5 in [1]; 1.96 in test [5]; 0.0919 in [7]; 0.107 in test [8]; 0.793 in test [9]; 0.0061 in [10]. The z-score was 1.73 (inactive) in [2], 1.22 (inactive) in test [3], -0.188 (inactive) in test [4] and 0.112 (inactive) in test [6].
`O=C1O[C@@H](c2ccccc2)[C@@H](c2ccccc2)N2[C@@H](c3ccc(OCCO)cc3)[C@]3(C(=O)Nc4ccccc43)[C@@H](C(=O)Nc3nc4ccccc4s3)[C@H]12`: the composite z-score was found to be 1.53 in test [1]; 3.34 in [5]; 0.321 in test [7]; 1.3 in test [8]; 1.11 in [9]; 0.224 in test [10]. Also, the z-score in test [2] is 1.46 (inactive); in test [3], 1.15 (inactive); in test [4], 2.44 (inactive); in test [6], 0.344 (inactive).
As for `NC(=O)NCC#Cc1ccc2c(c1)[C@]1(C(=O)N2)[C@H](C(=O)N2CCCCCCC2)[C@H]2C(=O)O[C@H](c3ccccc3)[C@H](c3ccccc3)N2[C@@H]1c1ccc(OCCO)cc1`, the composite z-score in test [1] is 1.43; in test [5] it was 2.06; in test [7], 1.63; in test [8], 1.47; in [9] it was 1.02; in [10] it was 0.864. Further, the z-score in test [2] is 1.65 (inactive); in test [3], 0.562 (inactive); in test [4] it was 4.58 (inactive); in [6], -0.219 (inactive).
For `COC(=O)c1ccc(OC)c(/C=C\CC(OC(C)=O)c2ccccc2)c1` (stereo not given), the composite z-score was 0.31 in [1]; 0.879 in [5]; -0.208 in test [7]; 0.0928 in [8]; 0.275 in [9]; -0.115 in test [10]. Besides, the z-score in [2] is -1.71 (inactive); in test [3] it was -1.34 (inactive); in test [4], -0.0987 (inactive); in [6], 0.759 (inactive).
Take `C=C(CCCC)/C(=C/C[C@H](OC(C)=O)c1ccc(CO)o1)c1cnc2ccccc2c1`: the composite z-score was 1.43 in test [1]; 1.46 in test [5]; -0.0998 in test [7]; 1.12 in test [8]; 1.07 in test [9]; 0.0324 in test [10]. Further, the z-score in test [2] was -0.237 (inactive); in test [3], -0.923 (inactive); in test [4] it was 1.37 (inactive); in test [6], 0.111 (inactive).
For the compound `CCOC(=O)[C@H]1C[C@H]2O[C@@]23C[C@H]1C(=O)N1CCCC1[C@@H]3O[Si](C)(C)C(C)(C)C` (stereo not given in full), the composite z-score in [1] is 0.105; in test [5], -0.0341; in test [7] it was 0.807; in [8], 0.478; in test [9] it was -0.288; in test [10], -0.149. Further, the z-score was -0.938 (inactive) in test [2], -3.58 (inactive) in [3], -1.12 (inactive) in test [4] and -0.788 (inactive) in test [6].
As to `CC(c1ccccc1)C(O)C1C=CC2C(=O)NC(=O)C2N1Nc1ccccn1` (stereo not given), the composite z-score in test [1] is 1.43; in test [5], 1.52; in test [7], 0.136; in test [8] it was 0.361; in test [9] it was 1.12; in test [10] it was -0.0159. The z-score in [2] was 0.978 (inactive); in test [3] it was 0.704 (inactive); in [4] it was 1.17 (inactive); in [6], -0.88 (inactive).
In the case of `CCCCCN1CC=CC23O[C@@H]4C=CCOC(=O)[C@@H]4[C@H]2C(=O)N(CCCO)[C@@H]3C1=O` (stereo not given in full), the composite z-score is 1.55 in test [1]; 3.5 in [5]; -0.221 in test [7]; 0.243 in test [8]; 0.0152 in [9]; -0.185 in test [10]. Further, the z-score in [2] is 0.811 (inactive); in test [3], -0.717 (inactive); in test [4], -1.05 (inactive); in test [6], 3.09 (inactive).
As for `COCCOC(=O)N1C(=O)[C@@]2(c3ccccc31)[C@H](c1ccc(O)cc1)N1[C@H](c3ccccc3)[C@H](c3ccccc3)OC(=O)[C@H]1[C@@H]2C(=O)N1CCc2cc(OC)c(OC)cc2C1`, the composite z-score was 1.54 in test [1]; 1.17 in [5]; 0.0191 in test [7]; 1.04 in test [8]; 1.06 in test [9]; 0.101 in [10]. The z-score was -1.36 (inactive) in test [2], 0.201 (inactive) in test [3], 1.3 (inactive) in test [4] and -0.121 (inactive) in [6].
Consider `CC(C)(C)N1CC=CC23O[C@@H]4C=CCOC(=O)[C@@H]4[C@H]2C(=O)N(CCCCCO)[C@@H]3C1=O` (stereo not given in full), for which the composite z-score in test [1] is -0.396; in test [5] it was 0.735; in [7] it was -0.215; in test [8], -0.617; in test [9] it was -0.374; in [10], -0.224. Moreover, the z-score in test [2] was -0.256 (inactive); in test [3], -0.0499 (inactive); in [4] it was -0.177 (inactive); in test [6] it was 0.385 (inactive).
`CC(C)(C)OC(=O)CC[C@@]1(C(=O)O)N=C(c2ccc(OCCCO)cc2)O[C@@H]1c1ccccc1N=[N+]=[N-]`: the composite z-score in test [1] was 1.15; in test [5], 2.15; in test [7], 0.553; in test [8], -0.569; in test [9], 0.104; in test [10], 0.325. The z-score was 0.949 (inactive) in test [2], 0.419 (inactive) in [3], -0.286 (inactive) in test [4] and 0.484 (inactive) in test [6].
Take `N#Cc1ccc(NN2C(C(O)C3CCCCC3)C=CC3C(=O)N(c4ccccc4)C(=O)C32)cc1` (stereo not given): the composite z-score in test [1] was 1.45; in [5] it was 3.26; in test [7], 0.217; in test [8], -0.0519; in [9], 1.03; in test [10], 0.0065. For the same compound, the z-score in test [2] was -0.21 (inactive); in [3], 0.661 (inactive); in [4], 2.46 (inactive); in test [6] it was -1.08 (inactive).
Regarding `CCOC(=O)C[C@H]1[C@H](OC(=O)c2ccc(-c3ccccc3)cc2)[C@@H](NC(=O)Cc2ccc(OC)cc2)c2cc(OCCCO)ccc2N1C(=O)c1ccc2ccccc2n1`, the composite z-score in [1] was 0.532; in test [5], 1.73; in test [7] it was -0.0561; in test [8] it was 0.587; in test [9], 0.317; in test [10] it was 0.223. Also, the z-score is -0.914 (inactive) in test [2], 0.56 (inactive) in test [3], 0.0126 (inactive) in [4] and -0.733 (inactive) in test [6].
As to `CN1C=C(C(=O)OCCS(C)(=O)=O)C(C(=O)OCCS(C)(=O)=O)=CC(CCCO)=CC1C1CC1` (stereo not given), the composite z-score in test [1] is 0.0371; in test [5] it was 0.826; in test [7], -0.145; in test [8], 0.332; in test [9] it was 0.574; in test [10], -0.068. Further, the z-score is -0.298 (inactive) in [2], -0.0029 (inactive) in test [3], -0.692 (inactive) in [4] and 0.731 (inactive) in test [6].
